From PubChem BioAssay (NCATS) come the findings set out here.

Experiment [1] is described as follows: High Content Imaging Cell-Based qHTS for Inhibitors of the mTORC1 Signaling Pathway in MEF Cells (AID 2667).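 Further: Tsc2-/- p53-/- MEFs stably re-expressing wild-type Tsc2 exposed 24 h; series mostly up to about 38 µM.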 In outline:
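Read-out is the share of phospho-rpS6-positive cells per well, from Hoechst-normalized Alexa-488 Ser235/236 staining imaged on IN Cell. Cells: WT Tsc2-expressing Tsc2-/-, p53-/- MEFs exposed to compound for 24 hrs.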
On the technique in general: In qHTS, concentration-response curves come from the screen itself.

The target in experiment [2] is Ubiquitin carboxyl-terminal hydrolase 2 (Homo sapiens) (UniProt O75604). Put plainly: qHTS Validation Assay for Inhibitors of Ubiquitin-specific Protease USP2a Using CHOP2 as the Reporter (AID 463106). In outline: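 Fluorescence read-out at Ex 485nm/Em 531nm after 60min RT, following addition of 25nM Ub-CHOP2 plus 25nM reporter substrate to USP2 core (10nM) pretreated 30min with compound. Data normalized to NEM full inhibition; concentration-response curves fitted.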

The target of experiment [3] is DNA polymerase III PolC-type (Bacillus subtilis (strain 168)) (UniProt P13267). Briefly: qHTS Validation Assay for the Inhibitors of DNA Replication in Gram-Positive Bacteria (AID 485295).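 Further: reconstituted holoenzyme with PolC plus beta clamp SSB and primase; PicoGreen fluorescence of double-stranded DNA made on primed circular M13 template; series mostly up to about 57 µM.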 The essentials: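 Double-stranded DNA product detected by PicoGreen fluorescence after EDTA quench. Compound incubated with B. subtilis holoenzyme (PolC, beta subunit, SSB, primase) before substrate addition; primed replication of M13Gori with dNTPs and NTPs at room temperature; DMSO defines 0% inhibition.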

The target in experiment [4] is Tumor susceptibility gene 101 protein (Homo sapiens) (UniProt Q99816). Put plainly: qHTS Validation Assay for Iinhibitors of HIV-1 Budding by Blocking the Interaction of PTAP/TSG101 (AID 485342; calls by dose curve). The essentials: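 Fluorescence polarization of 50 nM FITC-PTAP peptide bound to 10 uM Tsg101 binding domain was read after 20 min room-temperature incubation with compounds, in 10 mM HEPES pH 7.5, 0.15 M NaCl, 0.01% Tween 20.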

The target in experiment [5] is Beta-2 adrenergic receptor (Homo sapiens) (UniProt P07550). Put plainly: qHTS validation assay of beta-arrestin-biased ligands of beta2-adrenergic receptor (AID 485366). The essentials:
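Screening used a titration range of up to 46 microM in a beta-arrestin recruitment Tango luciferase assay. Cells in 1% FBS medium were treated 18 hr at 37 degrees C, and luminescence was normalized to %Activity.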

The target of experiment [6] is ATP-dependent 6-phosphofructokinase (Trypanosoma brucei brucei) (UniProt O15648). Briefly: qHTS Validation Assay to Find Inhibitors of T. brucei phosphofructokinase (AID 485368). As to conditions: outcome: dose series up to 57.5 µM. The essentials: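 PFK-generated ADP was measured after 45 min at room temperature using ADP-Glo. The reaction contained 0.5 mM F6P and 0.1 mM ATP.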

Experiment [7] has as its target Thioredoxin reductase 1, cytoplasmic (Rattus norvegicus) (UniProt O89049). Put plainly: qHTS Assay for Substrates of Mammalian Selenoprotein Thioredoxin Reductase 1 (TrxR1) (AID 488772).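 Further: series mostly up to about 57 µM; a drop in NADPH fluorescence below the no-compound background marks a TrxR1 substrate.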 In outline: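 In this dual-purpose format, potential substrates are identified from the first fluorescence read after selenite addition, not from the 8-minute delta. Rat enzyme is preincubated with NADPH and then with compound at ~22 deg C.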

The target is the same in experiment [8]. Put plainly: qHTS Assay for Inhibitors of Mammalian Selenoprotein Thioredoxin Reductase 1 (TrxR1) (AID 488773). Further: nearly all actives have a fitted effect of over 40% in size. Further: potency means the concentration at half of the fitted maximal effect. The note with it: Potency: inhibition. In outline:
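Inhibition is scored from the loss of NADPH fluorescence between first and last reads of an 8-min kinetic run. Selenite (400 uM) was the substrate, added after 15 min compound preincubation at room temperature.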

For experiment [9], the target named is Flap endonuclease 1 (Homo sapiens) (UniProt P39748). Put plainly: qHTS Validation Assay for the Inhibitors of Human Flap endonuclease 1 (FEN1) (AID 488816). In outline: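 Enzyme reagent 10 nM; cpds pinned; 15 min RT preinc.; substrate 50 nM final; reads t=0 and 15 min; no-enzyme buffer wells as neg. control; normalized data, 4-parameter Hill fit.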
Experiment [10] concerns the target M-phase phosphoprotein 8 (Homo sapiens) (UniProt Q99549). Put plainly: qHTS Validation Assay for Inhibitors for MPP8 Chromodomain Interactions with Methylated Histone Tails (AID 488949).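 Further: AlphaScreen signal from MPP8 chromodomain bound to biotinylated H3K9me3 peptide; top concentration of the series differs between compounds; nearly all actives have a fitted effect of over 55% in size.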 In outline:
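AlphaScreen proximity signal from streptavidin donor and Ni-chelate acceptor beads (10 ug/mL each) reported binding of MPP8 to trimethyl-K9 H3(1-18) peptide, both at 50 nM. The complex formed 30 min before a 30 min compound exposure at room temperature, in PBS pH 7.4.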

Experiment [11] deals with Chromobox protein homolog 1 (Homo sapiens) (UniProt P83916). Put plainly: qHTS Validation Assay for Inhibitors of HP1-beta Chromodomain Interactions with Methylated Histone Tails (AID 488953).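 Further: loss of AlphaScreen luminescence from HP1-beta binding biotinylated H3K9me3 peptide; series mostly up to about 110 µM; nearly all actives have a fitted effect of over 50% in size.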 The essentials: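 Compounds pinned into a preassembled complex of HP1-beta and trimethyl-K9 histone H3(1-18) biotin peptide (50 nM each; PBS pH 7.4, 0.01% Tween-20). After 30 min, bead-based AlphaScreen detection followed.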

Experiment [12] deals with Methanococcus maripaludis chaperonin (MmCpn) (UniProt Q6LX38). Briefly: High-Throughput Screening for Modulators of Cytosolic Chaperonin Activity: MmCpn Primary Screen (AID 488978).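 Further: 50 nM MmCpn enzyme hydrolysing 30 µM ATP at 37 °C.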 The essentials: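 ATPase activity of 50 nM MmCpn was assayed with 30 uM ATP, 10 minutes at 37C, after a 5 min compound preincubation at room temperature. ADP production was read as HTRF emission at 590 and 665 nm.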

The target of experiment [13] is Transient receptor potential cation channel subfamily V member 1 (Homo sapiens) (UniProt Q8NER1). Put plainly: HTS Assay for Compounds that Act as Enhancers of the Vanilloid Receptor 1 (AID 488979). In outline:
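TRPV1 cells loaded with Fluo-8 calcium dye; compound added and Ca2+ signal (ex 480/em 520 nm) followed 3 min, then capsaicin at EC20 added and read 2 more min to detect enhancement.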

Experiment [14] deals with Thyrotropin receptor (Homo sapiens) (UniProt P16473). Put plainly: qHTS Assay for Antagonists of the Thyroid Stimulating Hormone Receptor (AID 488980). Further: series mostly up to about 58 µM. In outline:
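Inhibition of cAMP raised by EC80 TSH (4 nM final) was read by HTRF, with lysate cAMP competing against cAMP-d2 for cryptate antibody after 30 min at room temperature. The cells were transfected HEK293 held in phosphodiesterase inhibitor RO 20-1724 at 70 uM.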

Experiment [15] concerns the target D(1A) dopamine receptor (Homo sapiens) (UniProt P21728). Briefly: HTS Assay for Allosteric Agonists of the Human D1 Dopamine Receptor: Primary Screen for Agonists (AID 488981). The essentials:
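Tetracycline-induced HEK293 Trex D1 cells with forced coupling to calcium, loaded with no-wash calcium dye; kinetic fluorescence read 180 s after compound addition for agonism, then a further 180 s after an EC20 dopamine challenge for potentiation.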

Experiment [16] has the same target. Briefly: HTS Assay for Allosteric Agonists of the Human D1 Dopamine Receptor: Primary Screen for Antagonists (AID 488983).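 Further: calcium flux response to an EC80 dopamine challenge measured with no-wash dye; nearly all actives have a fitted effect of over 65% in size.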 In outline: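 In this primary screen, compounds are applied to calcium-dye-loaded HEK293 T-REx cells with force-coupled D1 expression induced overnight at 30 C. An EC80 of dopamine follows the 180 s compound phase, and calcium is monitored for a further 180 s.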

Experiment [17] is described as follows: Cytometry Cell-Based qHTS for Inhibitors of the mTORC1 Signaling Pathway in MEF cells (AID 2668).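 Further: Tsc2-/- p53-/- mouse embryonic fibroblasts stably re-expressing wild-type Tsc2; percent cells positive for phospho-rpS6 Ser235/236 relative to propidium iodide stain; series mostly up to about 38 µM.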 In outline: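 Phospho-rpS6 (Ser235/236) immunofluorescence over PI signal, scored as % positive cells using thresholds from 7.5 nM rapamycin and DMSO wells, after 24 h compound exposure of WT-Tsc2-rescued Tsc2-/-, p53-/- MEFs. PI cell count recorded for viability.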

The nature of experiment [18]: Validation screen for small molecules that induce DNA re-replication in MCF 10A normal breast cells (AID 463097). Further: nearly all actives have a fitted effect of over 60% in size. In outline:
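Read-out is Hoechst total nuclear intensity by fluorescence scanning imager, flagging increased high-DNA-content nuclei. Compounds were incubated with MCF 10A cells for 48 hr (37 C, 5% CO2) before 40 min staining.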

The nature of experiment [19]: qHTS Validation Assay to Find Inhibitors of Chronic Active B-Cell Receptor Signaling (AID 485345; active means well fitted curve in the direction sought with a large enough effect in the main read-out, with a control signal flat, not every such curve was filed as active). The essentials: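 TMD8 ABC-DLBCL cells stably carrying doxycycline-inducible IkappaBalpha–green luciferase fusion plus unfused red luciferase; compounds 46 uM to 3 nM, 4 h at 37C with doxycycline. Corrected green/red luminescence ratio normalized to 10 uM MG-132 and basal cell wells; curves fitted.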

Records with an inconclusive call do not appear. Active and inactive are the calls of the source. Unless noted, the call rests on the fitted dose curve; in most records, active means well fitted curve in the direction sought with a large enough effect; inconclusive means small, poorly fitted or top-dose-only effect, or another doubt; inactive means no such curve, though single readings can be large; an effect the other way counts as inactive or inconclusive.

Thioredoxin reductase 1, cytoplasmic (Rattus norvegicus), sequence (O89049 whole entry, looked up): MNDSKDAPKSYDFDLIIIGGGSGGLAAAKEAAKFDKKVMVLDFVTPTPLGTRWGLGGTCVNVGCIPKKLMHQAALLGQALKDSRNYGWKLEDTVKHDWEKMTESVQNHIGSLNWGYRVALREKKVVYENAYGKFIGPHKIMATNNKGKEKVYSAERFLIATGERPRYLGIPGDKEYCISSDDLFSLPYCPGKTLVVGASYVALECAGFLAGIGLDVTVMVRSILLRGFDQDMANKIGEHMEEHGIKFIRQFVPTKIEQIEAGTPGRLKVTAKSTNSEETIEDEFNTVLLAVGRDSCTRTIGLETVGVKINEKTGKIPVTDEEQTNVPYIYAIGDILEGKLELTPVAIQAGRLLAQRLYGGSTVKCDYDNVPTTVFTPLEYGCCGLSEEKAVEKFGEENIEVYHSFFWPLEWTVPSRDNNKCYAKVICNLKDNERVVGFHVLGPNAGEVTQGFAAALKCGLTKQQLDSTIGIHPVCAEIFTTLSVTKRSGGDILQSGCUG
Tumor susceptibility gene 101 protein (Homo sapiens), sequence (Q99816 whole entry, looked up, the tested form may be a part): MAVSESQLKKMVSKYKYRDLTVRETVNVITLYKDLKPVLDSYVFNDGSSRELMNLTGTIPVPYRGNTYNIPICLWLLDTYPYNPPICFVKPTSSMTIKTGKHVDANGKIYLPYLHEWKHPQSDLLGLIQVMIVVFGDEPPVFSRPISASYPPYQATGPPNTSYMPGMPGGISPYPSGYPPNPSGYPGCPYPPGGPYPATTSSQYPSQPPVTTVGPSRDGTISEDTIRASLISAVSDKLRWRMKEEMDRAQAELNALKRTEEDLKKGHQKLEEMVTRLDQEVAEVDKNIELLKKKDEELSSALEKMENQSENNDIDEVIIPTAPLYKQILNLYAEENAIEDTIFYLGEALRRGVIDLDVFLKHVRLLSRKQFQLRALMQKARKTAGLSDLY
Chromobox protein homolog 1 (Homo sapiens), sequence (P83916 whole entry, looked up): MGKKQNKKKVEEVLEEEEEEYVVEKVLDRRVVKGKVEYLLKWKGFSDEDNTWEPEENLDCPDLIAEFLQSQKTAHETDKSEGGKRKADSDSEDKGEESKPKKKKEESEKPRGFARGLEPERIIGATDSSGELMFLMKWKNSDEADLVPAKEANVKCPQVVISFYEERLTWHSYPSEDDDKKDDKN
Ubiquitin carboxyl-terminal hydrolase 2 (Homo sapiens), sequence (O75604 whole entry, looked up): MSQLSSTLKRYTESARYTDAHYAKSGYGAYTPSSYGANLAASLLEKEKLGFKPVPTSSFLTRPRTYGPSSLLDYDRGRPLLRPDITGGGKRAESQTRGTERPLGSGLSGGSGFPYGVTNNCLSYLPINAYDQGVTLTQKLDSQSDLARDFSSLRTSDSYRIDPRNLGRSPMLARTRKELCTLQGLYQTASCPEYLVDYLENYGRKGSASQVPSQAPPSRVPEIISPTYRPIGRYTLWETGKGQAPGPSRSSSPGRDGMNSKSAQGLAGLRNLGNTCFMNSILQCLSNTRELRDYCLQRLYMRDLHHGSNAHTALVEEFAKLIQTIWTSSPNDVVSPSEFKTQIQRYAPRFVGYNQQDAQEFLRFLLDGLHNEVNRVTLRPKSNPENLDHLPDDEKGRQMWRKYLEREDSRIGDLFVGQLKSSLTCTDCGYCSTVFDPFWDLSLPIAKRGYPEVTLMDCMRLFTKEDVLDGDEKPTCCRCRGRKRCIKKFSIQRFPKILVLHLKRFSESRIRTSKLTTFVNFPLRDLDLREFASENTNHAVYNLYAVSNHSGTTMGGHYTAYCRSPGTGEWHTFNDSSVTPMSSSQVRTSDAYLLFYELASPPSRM
ATP-dependent 6-phosphofructokinase (Trypanosoma brucei brucei), sequence (O15648 whole entry, looked up): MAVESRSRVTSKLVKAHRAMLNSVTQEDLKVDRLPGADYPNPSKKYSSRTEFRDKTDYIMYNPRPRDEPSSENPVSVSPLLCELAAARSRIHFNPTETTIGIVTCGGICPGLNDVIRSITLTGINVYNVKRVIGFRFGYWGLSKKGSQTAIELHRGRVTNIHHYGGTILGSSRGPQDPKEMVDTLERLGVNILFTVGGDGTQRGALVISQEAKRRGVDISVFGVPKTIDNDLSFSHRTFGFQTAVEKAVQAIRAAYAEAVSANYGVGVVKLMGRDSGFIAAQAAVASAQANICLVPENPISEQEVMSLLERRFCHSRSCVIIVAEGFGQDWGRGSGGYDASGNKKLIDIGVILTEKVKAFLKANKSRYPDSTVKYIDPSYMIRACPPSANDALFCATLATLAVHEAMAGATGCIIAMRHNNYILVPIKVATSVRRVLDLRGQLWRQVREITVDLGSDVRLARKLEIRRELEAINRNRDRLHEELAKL
Transient receptor potential cation channel subfamily V member 1 (Homo sapiens), sequence (Q8NER1 whole entry, looked up): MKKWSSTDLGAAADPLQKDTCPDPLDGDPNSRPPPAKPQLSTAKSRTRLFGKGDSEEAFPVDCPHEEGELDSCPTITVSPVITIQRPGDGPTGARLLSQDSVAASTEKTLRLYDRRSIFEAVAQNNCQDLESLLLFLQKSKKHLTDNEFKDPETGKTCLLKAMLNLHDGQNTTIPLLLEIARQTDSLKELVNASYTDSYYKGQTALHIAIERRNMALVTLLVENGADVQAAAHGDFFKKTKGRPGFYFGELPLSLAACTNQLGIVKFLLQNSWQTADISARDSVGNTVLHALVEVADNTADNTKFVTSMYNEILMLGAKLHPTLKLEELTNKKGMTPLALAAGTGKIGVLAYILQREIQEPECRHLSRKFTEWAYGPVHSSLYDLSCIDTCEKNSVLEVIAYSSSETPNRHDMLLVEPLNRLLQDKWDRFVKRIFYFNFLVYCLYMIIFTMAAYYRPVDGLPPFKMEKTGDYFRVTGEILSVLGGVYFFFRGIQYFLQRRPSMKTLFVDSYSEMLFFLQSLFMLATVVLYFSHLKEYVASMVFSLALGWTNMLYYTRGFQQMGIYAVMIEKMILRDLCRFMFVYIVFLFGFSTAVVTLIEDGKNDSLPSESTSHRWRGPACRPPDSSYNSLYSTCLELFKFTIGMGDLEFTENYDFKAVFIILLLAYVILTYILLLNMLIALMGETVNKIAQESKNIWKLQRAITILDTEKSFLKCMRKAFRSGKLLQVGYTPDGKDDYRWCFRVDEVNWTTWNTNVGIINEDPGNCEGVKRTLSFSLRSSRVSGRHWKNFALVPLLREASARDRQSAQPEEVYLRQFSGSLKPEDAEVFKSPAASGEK
Flap endonuclease 1 (Homo sapiens), sequence (P39748 whole entry, looked up): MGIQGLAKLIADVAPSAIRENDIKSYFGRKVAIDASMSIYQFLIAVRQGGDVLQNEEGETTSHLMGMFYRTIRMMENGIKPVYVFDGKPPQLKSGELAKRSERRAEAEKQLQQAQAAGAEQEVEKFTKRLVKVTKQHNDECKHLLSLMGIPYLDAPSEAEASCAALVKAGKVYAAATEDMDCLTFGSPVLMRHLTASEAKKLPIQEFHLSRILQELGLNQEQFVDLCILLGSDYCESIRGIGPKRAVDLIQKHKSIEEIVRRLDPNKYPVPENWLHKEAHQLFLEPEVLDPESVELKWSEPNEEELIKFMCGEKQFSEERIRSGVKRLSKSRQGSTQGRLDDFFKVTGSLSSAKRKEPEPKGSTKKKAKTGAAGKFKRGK
Beta-2 adrenergic receptor (Homo sapiens), sequence (P07550 whole entry, looked up): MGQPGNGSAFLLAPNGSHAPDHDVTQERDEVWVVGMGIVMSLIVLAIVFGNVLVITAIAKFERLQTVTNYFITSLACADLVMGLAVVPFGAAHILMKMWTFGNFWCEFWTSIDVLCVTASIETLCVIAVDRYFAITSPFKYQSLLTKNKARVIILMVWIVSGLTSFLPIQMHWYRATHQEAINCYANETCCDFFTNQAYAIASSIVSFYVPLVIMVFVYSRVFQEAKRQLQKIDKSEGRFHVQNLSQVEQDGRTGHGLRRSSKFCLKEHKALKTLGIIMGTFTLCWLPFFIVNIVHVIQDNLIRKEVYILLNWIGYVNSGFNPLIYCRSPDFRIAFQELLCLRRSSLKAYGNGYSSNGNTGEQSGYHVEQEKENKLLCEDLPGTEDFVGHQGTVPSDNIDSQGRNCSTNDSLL
Thyrotropin receptor (Homo sapiens), sequence (P16473 whole entry, looked up): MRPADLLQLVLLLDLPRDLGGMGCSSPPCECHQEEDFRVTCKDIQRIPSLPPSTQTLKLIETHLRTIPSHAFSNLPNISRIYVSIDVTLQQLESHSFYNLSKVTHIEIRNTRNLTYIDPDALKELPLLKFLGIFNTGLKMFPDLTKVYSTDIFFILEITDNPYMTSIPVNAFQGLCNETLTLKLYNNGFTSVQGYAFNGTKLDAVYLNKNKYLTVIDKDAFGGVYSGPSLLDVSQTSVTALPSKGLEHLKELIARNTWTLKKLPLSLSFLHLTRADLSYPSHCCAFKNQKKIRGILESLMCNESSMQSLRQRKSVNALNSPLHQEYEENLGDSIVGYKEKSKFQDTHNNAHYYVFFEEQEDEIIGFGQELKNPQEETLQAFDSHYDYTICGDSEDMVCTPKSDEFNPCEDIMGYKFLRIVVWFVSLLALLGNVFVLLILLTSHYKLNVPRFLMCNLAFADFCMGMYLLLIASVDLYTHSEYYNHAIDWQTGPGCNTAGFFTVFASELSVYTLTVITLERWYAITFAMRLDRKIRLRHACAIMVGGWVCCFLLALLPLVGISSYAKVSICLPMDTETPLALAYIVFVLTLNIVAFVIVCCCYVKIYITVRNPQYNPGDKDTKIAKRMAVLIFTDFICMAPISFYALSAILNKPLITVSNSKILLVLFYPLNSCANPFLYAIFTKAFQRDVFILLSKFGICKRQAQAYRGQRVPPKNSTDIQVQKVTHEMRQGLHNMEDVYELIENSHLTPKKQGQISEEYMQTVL

As for `Cn1cnc([N+](=O)[O-])c1Sc1ncnc2nc[nH]c12`, the compound was called inactive in experiment [1], in experiment [2], in experiment [4], in experiment [5], in experiment [6] and in experiment [7]. The compound was classed as inactive in [12], in experiment [13] and in [14]. For the same compound, the Potency result in [3], in [9], in experiment [10], in [11], in experiment [15] and in experiment [16] was “inactive” throughout. The Potency in experiment [8] is 15 µM (active).
Turning to `CC(C)C[C@H](NC(=O)[C@@H](O)[C@H](N)Cc1ccccc1)C(=O)O`, the result in experiment [17], in [2], in experiment [4], in [19], in [7] and in experiment [12] was inactive. Moreover, the outcome in [13] and in [14] was inactive. The Potency result in [18], in [3], in experiment [8], in experiment [9], in experiment [10] and in experiment [11] was “inactive” throughout. Further, the Potency entry in [15] and in experiment [16] was “inactive” each time.
Turning to `CCCC(CCC)C(=O)O`, the Potency result in experiment [18], in [3], in experiment [8], in experiment [9], in [10] and in experiment [11] was “inactive” each time. Besides, the Potency result in [15] and in experiment [16] was “inactive” each time. Besides, the compound was called inactive in experiment [2], in [4], in [19], in [5], in experiment [6] and in [7]. The compound was classed as inactive in [12], in [13] and in [14].
As for `c1ccc([C@H]2CN3CCSC3=N2)cc1`, the call in [17], in [2], in [4], in experiment [19], in experiment [5] and in experiment [7] was inactive. Also, the result in experiment [12], in experiment [13] and in experiment [14] was inactive. The Potency result in experiment [18], in experiment [3], in experiment [8], in [9], in experiment [10] and in experiment [11] was “inactive” in each case. In addition, the Potency entry in experiment [15] and in experiment [16] was “inactive” in each case.
Consider `CCOC(=O)C1=C[C@]2(CC)CCCN3CCc4c(n1c1ccccc41)[C@@H]32`, for which the call in experiment [1], in experiment [2], in [4], in experiment [5], in experiment [6] and in [7] was inactive. Further, the result in [12], in experiment [13] and in [14] was inactive. Also, the Potency result in [18], in experiment [3], in experiment [8], in experiment [9], in [10] and in [15] was “inactive” in each case.
For `O=C1CCC(N2C(=O)c3ccccc3C2=O)C(=O)N1` (stereo not drawn), the Potency result in [18], in experiment [3], in experiment [8], in experiment [9], in [10] and in [11] was “inactive” each time. Moreover, the Potency result in experiment [15] and in experiment [16] was “inactive” throughout. Also, the result in experiment [2], in experiment [4], in experiment [19], in experiment [5], in [6] and in [7] was inactive. For the same compound, the outcome in experiment [12], in experiment [13] and in [14] was inactive.
